B1: unnamed (peptide)
chain: GKFIPSRPAPKPPSS

Each binder was assayed against AgAbp1 (assay: SPOT peptide array binding signal intensity (averaged, normalized) (arbitrary units (background-subtracted, floor 0; scale differs between SH3 domains)); higher = stronger binding of the SH3 domain to the peptide).
Procedure, shortened: (§1)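 E. coli BL21(DE3) was used to express GST-fused SH3 domains from four yeast species, which were then purified on glutathione Sepharose. These were incubated at 10 μg/ml in TBS-based blocking buffer overnight at 4°C on cellulose membranes carrying synthetic 15-mer peptides, in which cysteines were replaced by serines. Binding signal is the replicate average of normalized, background-subtracted spot intensity, in arbitrary units that differ between domains.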
In the case of B1, the “SPOT peptide array binding signal intensity” value is reported as 978.

Each binder was assayed against AgBbc1 in the same assay as above.
Procedure, shortened: as §1
For B1, the “SPOT peptide array binding signal intensity” value was 1050.

Each binder was assayed against AgBem1-D1 in the same assay as above.
Procedure, shortened: as §1
For B1, the “SPOT peptide array binding signal intensity” value was 328.

The binders below were run against AgBzz1-D1 in the same assay as above.
Procedure, shortened: as §1
In the case of B1, the “SPOT peptide array binding signal intensity” value is reported as 46.

Each binder was assayed against AgBzz1-D2 in the same assay as above.
Procedure, shortened: as §1
For B1, the “SPOT peptide array binding signal intensity” value was 37.

The binders below were run against AgCyk3 in the same assay as above.
Procedure, shortened: as §1
In the case of B1, the “SPOT peptide array binding signal intensity” value is reported as 2.

What follows are binders tested against AgFus1 in the same assay as above.
Procedure, shortened: as §1
With B1 the “SPOT peptide array binding signal intensity” value was at most 0.

Each binder was assayed against AgHof1 in the same assay as above.
Procedure, shortened: as §1
In the case of B1, the “SPOT peptide array binding signal intensity” value is reported as 51.8.

Each binder was assayed against AgHse1 in the same assay as above.
Procedure, shortened: as §1
For B1, the “SPOT peptide array binding signal intensity” value was 8.

What follows are binders tested against AgLsb1 in the same assay as above.
Procedure, shortened: as §1
With B1 the “SPOT peptide array binding signal intensity” value was 218.

The binders below were run against AgLsb4 in the same assay as above.
Procedure, shortened: as §1
With B1 the “SPOT peptide array binding signal intensity” value was 19.

These binders were tested against AgMyo5 in the same assay as above.
Procedure, shortened: as §1
In the case of B1, the “SPOT peptide array binding signal intensity” value is reported as 1850.

These binders were tested against AgNbp2 in the same assay as above.
Procedure, shortened: as §1
With B1 the “SPOT peptide array binding signal intensity” value was 4160.

Each binder was assayed against AgRvs167 in the same assay as above.
Procedure, shortened: as §1
In the case of B1, the “SPOT peptide array binding signal intensity” value is reported as 2.83.

Each binder was assayed against AgSho1 in the same assay as above.
Procedure, shortened: as §1
For B1, the “SPOT peptide array binding signal intensity” value was 17.

Each binder was assayed against AgSla1-D1-D2 in the same assay as above.
Procedure, shortened: as §1
In the case of B1, the “SPOT peptide array binding signal intensity” value is reported as 35.

The binders below were run against AgSla1-D3 in the same assay as above.
Procedure, shortened: as §1
B1 was tested, and the “SPOT peptide array binding signal intensity” value was 9.25.

What follows are binders tested against CaAbp1-D1 in the same assay as above.
Procedure, shortened: as §1
B1 was tested, and the “SPOT peptide array binding signal intensity” value was 922.

What follows are binders tested against CaAbp1-D2 in the same assay as above.
Procedure, shortened: as §1
With B1 the “SPOT peptide array binding signal intensity” value was 764.

Each binder was assayed against CaBbc1 in the same assay as above.
Procedure, shortened: as §1
With B1 the “SPOT peptide array binding signal intensity” value was 1370.

Each binder was assayed against CaBem1-D1 in the same assay as above.
Procedure, shortened: as §1
With B1 the “SPOT peptide array binding signal intensity” value was 2020.

What follows are binders tested against CaBzz1-D1 in the same assay as above.
Procedure, shortened: as §1
In the case of B1, the “SPOT peptide array binding signal intensity” value is reported as 1860.

Each binder was assayed against CaBzz1-D2 in the same assay as above.
Procedure, shortened: as §1
For B1, the “SPOT peptide array binding signal intensity” value was 808.

The binders below were run against CaCyk3 in the same assay as above.
Procedure, shortened: as §1
With B1 the “SPOT peptide array binding signal intensity” value was 88.5.

Each binder was assayed against CaFus1 in the same assay as above.
Procedure, shortened: as §1
B1 was tested, and the “SPOT peptide array binding signal intensity” value was 54.5.

These binders were tested against CaHof1 in the same assay as above.
Procedure, shortened: as §1
B1 was tested, and the “SPOT peptide array binding signal intensity” value was 0.5.

What follows are binders tested against CaHse1 in the same assay as above.
Procedure, shortened: as §1
With B1 the “SPOT peptide array binding signal intensity” value was at most 0.

What follows are binders tested against CaLsb1 in the same assay as above.
Procedure, shortened: as §1
With B1 the “SPOT peptide array binding signal intensity” value was at most 0.

What follows are binders tested against CaLsb4 in the same assay as above.
Procedure, shortened: as §1
B1 was tested, and the “SPOT peptide array binding signal intensity” value was 53.

Each binder was assayed against CaMyo5 in the same assay as above.
Procedure, shortened: as §1
For B1, the “SPOT peptide array binding signal intensity” value was 24.

Each binder was assayed against CaNbp2 in the same assay as above.
Procedure, shortened: as §1
B1 was tested, and the “SPOT peptide array binding signal intensity” value was 3600.

What follows are binders tested against CaRvs167 in the same assay as above.
Procedure, shortened: as §1
B1 was tested, and the “SPOT peptide array binding signal intensity” value was 26.2.

What follows are binders tested against CaRvs167-3 in the same assay as above.
Procedure, shortened: as §1
With B1 the “SPOT peptide array binding signal intensity” value was 3.25.

What follows are binders tested against CaSho1 in the same assay as above.
Procedure, shortened: as §1
In the case of B1, the “SPOT peptide array binding signal intensity” value is reported as 36.

What follows are binders tested against CaSla1-D1-D2 in the same assay as above.
Procedure, shortened: as §1
In the case of B1, the “SPOT peptide array binding signal intensity” value is reported as 684.

What follows are binders tested against CaSla1-D3 in the same assay as above.
Procedure, shortened: as §1
With B1 the “SPOT peptide array binding signal intensity” value was 14.5.

The binders below were run against ScAbp1 in the same assay as above.
Procedure, shortened: as §1
B1 was tested, and the “SPOT peptide array binding signal intensity” value was 127.

These binders were tested against ScBbc1 in the same assay as above.
Procedure, shortened: as §1
For B1, the “SPOT peptide array binding signal intensity” value was 552.

These binders were tested against ScBem1-D1 in the same assay as above.
Procedure, shortened: as §1
For B1, the “SPOT peptide array binding signal intensity” value was 1.

The binders below were run against ScBzz1-D1 in the same assay as above.
Procedure, shortened: as §1
For B1, the “SPOT peptide array binding signal intensity” value was 39.

These binders were tested against ScBzz1-D2 in the same assay as above.
Procedure, shortened: as §1
With B1 the “SPOT peptide array binding signal intensity” value was 25.

What follows are binders tested against ScCyk3 in the same assay as above.
Procedure, shortened: as §1
In the case of B1, the “SPOT peptide array binding signal intensity” value is reported as 2.

What follows are binders tested against ScFus1 in the same assay as above.
Procedure, shortened: as §1
In the case of B1, the “SPOT peptide array binding signal intensity” value is reported as at most 0.

The binders below were run against ScHof1 in the same assay as above.
Procedure, shortened: as §1
With B1 the “SPOT peptide array binding signal intensity” value was 8.25.

The binders below were run against ScHse1 in the same assay as above.
Procedure, shortened: as §1
With B1 the “SPOT peptide array binding signal intensity” value was 74.

These binders were tested against ScLsb1 in the same assay as above.
Procedure, shortened: as §1
B1 was tested, and the “SPOT peptide array binding signal intensity” value was 175.

These binders were tested against ScLsb2 in the same assay as above.
Procedure, shortened: as §1
In the case of B1, the “SPOT peptide array binding signal intensity” value is reported as 161.

The binders below were run against ScLsb3 in the same assay as above.
Procedure, shortened: as §1
In the case of B1, the “SPOT peptide array binding signal intensity” value is reported as 508.

These binders were tested against ScLsb4 in the same assay as above.
Procedure, shortened: as §1
In the case of B1, the “SPOT peptide array binding signal intensity” value is reported as 13.5.

What follows are binders tested against ScMyo3 in the same assay as above.
Procedure, shortened: as §1
With B1 the “SPOT peptide array binding signal intensity” value was 3530.

The binders below were run against ScMyo5 in the same assay as above.
Procedure, shortened: as §1
In the case of B1, the “SPOT peptide array binding signal intensity” value is reported as 3480.

The binders below were run against ScNbp2 in the same assay as above.
Procedure, shortened: as §1
For B1, the “SPOT peptide array binding signal intensity” value was 5410.

The binders below were run against ScPex13 in the same assay as above.
Procedure, shortened: as §1
In the case of B1, the “SPOT peptide array binding signal intensity” value is reported as 1460.

Each binder was assayed against ScRvs167 in the same assay as above.
Procedure, shortened: as §1
In the case of B1, the “SPOT peptide array binding signal intensity” value is reported as 274.

These binders were tested against ScSho1 in the same assay as above.
Procedure, shortened: as §1
In the case of B1, the “SPOT peptide array binding signal intensity” value is reported as 66.5.

The binders below were run against ScSla1-D1-D2 in the same assay as above.
Procedure, shortened: as §1
B1 was tested, and the “SPOT peptide array binding signal intensity” value was 652.

These binders were tested against ScSla1-D3 in the same assay as above.
Procedure, shortened: as §1
In the case of B1, the “SPOT peptide array binding signal intensity” value is reported as 156.

Each binder was assayed against SpAbp1-D1 in the same assay as above.
Procedure, shortened: as §1
For B1, the “SPOT peptide array binding signal intensity” value was 187.

Each binder was assayed against SpBbc1 in the same assay as above.
Procedure, shortened: as §1
In the case of B1, the “SPOT peptide array binding signal intensity” value is reported as 46.5.

The binders below were run against SpBzz1-D1 in the same assay as above.
Procedure, shortened: as §1
B1 was tested, and the “SPOT peptide array binding signal intensity” value was 735.

These binders were tested against SpBzz1-D2 in the same assay as above.
Procedure, shortened: as §1
B1 was tested, and the “SPOT peptide array binding signal intensity” value was 9.5.

The binders below were run against SpCyk3 in the same assay as above.
Procedure, shortened: as §1
With B1 the “SPOT peptide array binding signal intensity” value was 5.

What follows are binders tested against SpHof1 in the same assay as above.
Procedure, shortened: as §1
B1 was tested, and the “SPOT peptide array binding signal intensity” value was 77.5.

What follows are binders tested against SpHof1-2 in the same assay as above.
Procedure, shortened: as §1
For B1, the “SPOT peptide array binding signal intensity” value was 33.

What follows are binders tested against SpHof1-3 in the same assay as above.
Procedure, shortened: as §1
For B1, the “SPOT peptide array binding signal intensity” value was 94.8.

These binders were tested against SpHse1 in the same assay as above.
Procedure, shortened: as §1
With B1 the “SPOT peptide array binding signal intensity” value was 180.

What follows are binders tested against SpLsb1 in the same assay as above.
Procedure, shortened: as §1
B1 was tested, and the “SPOT peptide array binding signal intensity” value was 98.8.

What follows are binders tested against SpLsb4 in the same assay as above.
Procedure, shortened: as §1
B1 was tested, and the “SPOT peptide array binding signal intensity” value was 600.

These binders were tested against SpMyo1 in the same assay as above.
Procedure, shortened: as §1
With B1 the “SPOT peptide array binding signal intensity” value was 2900.

These binders were tested against SpNbp2 in the same assay as above.
Procedure, shortened: as §1
B1 was tested, and the “SPOT peptide array binding signal intensity” value was 850.

The binders below were run against SpPex13 in the same assay as above.
Procedure, shortened: as §1
In the case of B1, the “SPOT peptide array binding signal intensity” value is reported as 22.

These binders were tested against SpRvs167 in the same assay as above.
Procedure, shortened: as §1
In the case of B1, the “SPOT peptide array binding signal intensity” value is reported as 90.

What follows are binders tested against SpSla1-D1-D2 in the same assay as above.
Procedure, shortened: as §1
With B1 the “SPOT peptide array binding signal intensity” value was at most 0.

These binders were tested against SpSla1-D3 in the same assay as above.
Procedure, shortened: as §1
In the case of B1, the “SPOT peptide array binding signal intensity” value is reported as 3.5.
